Source: PubChem BioAssay (Tox21)
Values joined by “and” are separate entries in the source; they are usually repeats but may differ in a detail not shown here. Identical values can stand only once. Some structures have more than one record in an assay (separate samples or runs), and their calls can disagree. Active and inactive are the calls of the source. A call without a number means that no potency is given here. Unless noted, calls come from the whole dose curve; as a rule, active = well fitted curve in the direction sought with a large enough effect in the repeat runs; inconclusive = weak or mixed curves; inactive = no such curve, though single readings can be large; an effect the other way counts as inactive or inconclusive.

Experiments:
[1] = qHTS assay to identify small molecule antagonists of the glucocorticoid receptor (GR) signaling pathway - cell viability counter screen (AID 720693); note: nearly all actives have a fitted effect of over 55% in size; note: potency is the fitted concentration of half-maximal effect
[2] = qHTS assay for identifying genotoxic compounds that show differential cytotoxicity against isogenic chicken DT40 cell lines with known DNA damage response pathways - Rev3 mutant cell line (AID 743014); note: nearly all actives have a fitted effect of over 55% in size; note: potency is the fitted concentration of half-maximal effect
[3] = qHTS assay for identifying genotoxic compounds that show differential cytotoxicity against isogenic chicken DT40 cell lines with known DNA damage response pathways - Rad54/Ku70 mutant cell line (AID 743015); note: nearly all actives have a fitted effect of over 60% in size; note: potency is the fitted concentration of half-maximal effect
[4] = qHTS assay to identify small molecule antagonists of the androgen receptor (AR) signaling pathway - cell viability counter screen (AID 743033; note: nearly all actives have a fitted effect of over 45% in size; note: potency is the fitted concentration of half-maximal effect)
[5] = qHTS assay to identify small molecule antagonists of the androgen receptor (AR) signaling pathway using the MDA cell line - cell viability counter screen (AID 743041; note: nearly all actives have a fitted effect of over 45% in size; note: potency is the fitted concentration of half-maximal effect)
In short: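 R1881-driven MDA-kb2 AR-luc cells, 3,000/well, were dosed with library compounds for 16 h; cell health came from CellTiter-Fluor fluorescence in the reporter wells.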

[6] = qHTS assay to identify small molecule antagonists of the thyroid receptor (TR) signaling pathway (AID 743065); note: nearly all actives have a fitted effect of over 55% in size; note: potency is the fitted concentration of half-maximal effect
In short: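 Antagonism measured as loss of luciferase signal in GH3 cells stably carrying a TRE-luciferase reporter, co-treated with compound and T3 (1 nM final) for 23.5 h at 37 C. Viability was read in the same well by CellTiter-Fluor.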

[7] = system: thyroid hormone receptor (rat, GH3 cells); assay: qHTS assay to identify small molecule agonists of the thyroid receptor (TR) signaling pathway (AID 743066; calls by dose curve; note: potency is the fitted concentration of half-maximal effect)
[8] = qHTS assay to identify small molecule antagonists of the estrogen receptor alpha (ER-alpha) signaling pathway - cell viability counter screen (AID 743074; calls by dose curve;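 note: HEK293 cells carrying ER-alpha-UAS-bla reporter stimulated with 17beta-estradiol; nearly all actives have a fitted effect of over 45% in size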; note: potency is the fitted concentration of half-maximal effect)
[9] = qHTS assay to identify small molecule antagonists of the estrogen receptor alpha (ER-alpha) signaling pathway using the BG1 cell line (AID 743080; calls by dose curve;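 note: BG1 cells stimulated with 17beta-estradiol alongside compound; nearly all actives have a fitted effect of over 25% in size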; note: potency is the fitted concentration of half-maximal effect)
In short: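 BG1-Luc-4E2 cells (endogenous full-length ER-alpha, stable 4×ERE-luciferase) were starved 5 days in phenol-red-free medium with 10% charcoal-stripped FBS, plated 24 h, then given compound plus 17beta-estradiol for 21.5 h at 37 C; ONE-Glo luminescence read after 30 min.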

Aromatase (Homo sapiens) = Aromatase (Homo sapiens) (UniProt P11511); assay: qHTS assay to identify aromatase inhibitors (AID 743083); note: nearly all actives have a fitted effect of over 55% in size; note: potency is the fitted concentration of half-maximal effect
Chain of Aromatase (Homo sapiens) (P11511 whole entry, looked up): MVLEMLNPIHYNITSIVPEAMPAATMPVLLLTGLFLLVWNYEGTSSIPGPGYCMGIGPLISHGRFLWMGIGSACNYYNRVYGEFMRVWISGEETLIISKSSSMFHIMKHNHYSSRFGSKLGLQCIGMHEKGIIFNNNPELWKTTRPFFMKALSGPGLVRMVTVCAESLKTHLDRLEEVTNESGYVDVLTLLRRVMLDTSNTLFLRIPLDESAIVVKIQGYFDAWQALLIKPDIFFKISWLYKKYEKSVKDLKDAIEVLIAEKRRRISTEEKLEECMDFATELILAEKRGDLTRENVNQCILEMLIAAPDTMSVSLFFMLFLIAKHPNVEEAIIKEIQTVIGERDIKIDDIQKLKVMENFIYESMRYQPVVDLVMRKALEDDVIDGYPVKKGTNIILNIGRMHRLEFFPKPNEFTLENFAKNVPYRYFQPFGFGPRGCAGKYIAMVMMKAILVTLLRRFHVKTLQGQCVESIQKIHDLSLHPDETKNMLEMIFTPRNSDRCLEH

[10] = biological target: Androgen receptor (Homo sapiens) (UniProt P10275); assay: qHTS assay to identify small molecule antagonists of the androgen receptor (AR) signaling pathway (AID 743035; active = well fitted inhibition curve with a large enough effect in the signal ratio in the repeat runs, not every such curve was filed as active; inconclusive = weak or mixed curves, or effect the other way; inactive = no such curve, though single readings can be large or run the other way; the % refers to the signal ratio; note: potency is the fitted concentration of half-maximal effect)
Chain of Androgen receptor (Homo sapiens) (P10275 whole entry, looked up): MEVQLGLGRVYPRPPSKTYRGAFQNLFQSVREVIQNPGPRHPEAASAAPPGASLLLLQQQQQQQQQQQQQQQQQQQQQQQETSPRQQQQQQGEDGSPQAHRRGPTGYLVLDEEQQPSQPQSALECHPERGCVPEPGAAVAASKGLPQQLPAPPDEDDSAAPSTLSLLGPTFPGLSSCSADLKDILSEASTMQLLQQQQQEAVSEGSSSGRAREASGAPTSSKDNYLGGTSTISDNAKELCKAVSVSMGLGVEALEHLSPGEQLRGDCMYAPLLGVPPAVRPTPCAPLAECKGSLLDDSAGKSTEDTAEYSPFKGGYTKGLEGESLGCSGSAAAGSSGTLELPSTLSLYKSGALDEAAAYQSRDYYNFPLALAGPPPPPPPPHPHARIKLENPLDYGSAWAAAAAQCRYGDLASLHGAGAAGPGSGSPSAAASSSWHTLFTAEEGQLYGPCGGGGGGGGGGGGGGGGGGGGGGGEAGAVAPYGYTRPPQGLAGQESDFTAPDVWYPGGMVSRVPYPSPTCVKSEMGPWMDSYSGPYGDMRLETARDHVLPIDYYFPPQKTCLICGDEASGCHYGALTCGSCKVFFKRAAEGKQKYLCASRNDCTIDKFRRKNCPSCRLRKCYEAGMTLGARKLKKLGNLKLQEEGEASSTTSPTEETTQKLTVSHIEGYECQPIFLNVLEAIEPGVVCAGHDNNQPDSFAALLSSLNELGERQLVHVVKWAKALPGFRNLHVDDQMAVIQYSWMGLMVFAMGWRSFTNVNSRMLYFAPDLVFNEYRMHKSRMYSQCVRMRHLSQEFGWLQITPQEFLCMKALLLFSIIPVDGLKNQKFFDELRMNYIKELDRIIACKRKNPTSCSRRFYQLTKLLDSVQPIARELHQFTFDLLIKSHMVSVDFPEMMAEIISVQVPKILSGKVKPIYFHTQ
In short: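 Beta-lactamase FRET read (2 h RT incubation with LiveBLAzer B/G) following 16 h of compound plus R1881 treatment of AR-UAS-bla HEK293 cells, which had been pre-incubated 4 h at 37C.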

[11] = biological target: Androgen receptor (Homo sapiens) (UniProt P10275); assay: qHTS assay to identify small molecule agonists of the androgen receptor (AR) signaling pathway using the MDA cell line (AID 743040; note: nearly all actives have a fitted effect of over 20% in size)
In short: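 After a 5 h incubation at 37C and 0% CO2, MDA-kb2 reporter cells were dosed with compounds in DMSO and kept 16 h under the same conditions. Luciferase activity was then read as luminescence with ONE-Glo.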

[12] = biological target: Androgen receptor (Homo sapiens) (UniProt P10275); assay: qHTS assay to identify small molecule antagonists of the androgen receptor (AR) signaling pathway using the MDA cell line (AID 743042; note: nearly all actives have a fitted effect of over 55% in size; note: potency is the fitted concentration of half-maximal effect)
In short: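 Antagonist mode: compounds plus R1881 agonist added to MDA-kb2 AR-luc cells, incubated 16 h at 37C. Luciferase reporter luminescence quantified, with multiplexed CellTiter-Fluor readout for cell viability.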

[13] = qHTS assay to identify small molecule antagonists of the thyroid receptor (TR) signaling pathway - cell viability counter screen (AID 743064); note: nearly all actives have a fitted effect of over 50% in size; note: potency is the fitted concentration of half-maximal effect
In short: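 GH3.TRE-Luc cells, 4 h pre-plating; cpd + T3 1 nM final; 37 °C 23.5 h; CellTiter-Fluor 30 min; fluorescence read.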

[14] = qHTS assay to identify small molecule antagonists of the estrogen receptor alpha (ER-alpha) signaling pathway using the BG1 cell line - cell viability counter screen (AID 743081);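 note: compound given together with 17beta-estradiol as the ER stimulus; nearly all actives have a fitted effect of over 45% in size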; note: potency is the fitted concentration of half-maximal effect
[15] = biological target: Estrogen receptor (Homo sapiens) (UniProt P03372); assay: qHTS assay to identify small molecule antagonists of the estrogen receptor alpha (ER-alpha) signaling pathway (AID 743069; active = well fitted curve in the direction sought with a large enough effect in the signal ratio in the repeat runs, not every such curve was filed as active; inconclusive = weak or mixed curves, or effect the other way; inactive = no such curve, though single readings can be large or run the other way; the % refers to the signal ratio; note: potency is the fitted concentration of half-maximal effect)
Chain of Estrogen receptor (Homo sapiens) (P03372 whole entry, looked up): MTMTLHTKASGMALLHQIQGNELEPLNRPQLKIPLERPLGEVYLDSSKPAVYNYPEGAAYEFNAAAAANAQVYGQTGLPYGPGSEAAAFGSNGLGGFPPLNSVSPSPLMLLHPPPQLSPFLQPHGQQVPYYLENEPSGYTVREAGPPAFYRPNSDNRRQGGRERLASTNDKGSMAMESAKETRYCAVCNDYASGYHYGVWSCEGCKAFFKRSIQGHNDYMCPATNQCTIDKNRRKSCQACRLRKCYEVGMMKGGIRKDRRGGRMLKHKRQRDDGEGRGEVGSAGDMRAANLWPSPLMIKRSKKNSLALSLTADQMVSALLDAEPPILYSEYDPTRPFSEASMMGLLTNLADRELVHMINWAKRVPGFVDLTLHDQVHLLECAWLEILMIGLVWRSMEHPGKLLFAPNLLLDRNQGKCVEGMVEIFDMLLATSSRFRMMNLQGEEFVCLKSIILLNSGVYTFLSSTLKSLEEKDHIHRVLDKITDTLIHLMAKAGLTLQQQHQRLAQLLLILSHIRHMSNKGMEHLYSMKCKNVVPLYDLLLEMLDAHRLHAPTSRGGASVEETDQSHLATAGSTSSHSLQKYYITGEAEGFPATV
In short: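 Compound effects are measured against 17beta-estradiol stimulation in HEK293 cells with a UAS-controlled beta-lactamase reporter for ER-alpha. Exposure lasts 18 hr at 37C; LiveBLAzer B/G FRET substrate follows for 2 hr at room temperature.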

[16] = biological target: Estrogen receptor (Homo sapiens) (UniProt P03372); assay: qHTS assay to identify small molecule agonists of the estrogen receptor alpha (ER-alpha) signaling pathway using the BG1 cell line (AID 743079); details: BG1Luc4E2 cells, ERE-luciferase agonist, 22 h; activation: at 70.3 µM (top of the series); note: nearly all actives have a fitted effect of over 20% in size
[17] = biological target: Estrogen receptor (Homo sapiens) (UniProt P03372); assay: qHTS assay to identify small molecule agonists of the estrogen receptor alpha (ER-alpha) signaling pathway (AID 743075; calls by dose curve; note: potency is the fitted concentration of half-maximal effect)
[18] = qHTS assay for identifying genotoxic compounds that show differential cytotoxicity against isogenic chicken DT40 cell lines with known DNA damage response pathways - wild type cell line (AID 743012); note: nearly all actives have a fitted effect of over 60% in size; note: potency is the fitted concentration of half-maximal effect
In short: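 First, wild type DT40 cells were plated at 300 per well and equilibrated about 0.5 h at 37 C/5% CO2. Next, compounds in DMSO were added and exposure lasted 40 h. Finally, CellTiter-Glo was added for 30 min at room temperature and luminescence recorded.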

[19] = biological target: Androgen receptor (Homo sapiens) (UniProt P10275); assay: qHTS assay to identify small molecule agonists of the androgen receptor (AR) signaling pathway (AID 743036; active = well fitted activation curve with a large enough effect in the signal ratio in the repeat runs, with a control signal flat, not every such curve was filed as active; inconclusive = weak or mixed curves, or effect the other way; inactive = no such curve, though single readings can be large or run the other way; the % refers to the signal ratio)
In short: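 AR-bla HEK293 cells, 2,000/well; 4 h preincubation 37C/5% CO2; compound (DMSO) 16 h at 37C; LiveBLAzer B/G FRET substrate 2 h RT; fluorescence intensity read-out.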

Compound: Nc1nc(N)c(N)c(N)n1
- Potency [1]: inactive
- Potency [2]: inactive
- Potency [3]: inactive
- Potency [4]: inactive
- Potency [5]: inactive
- Potency [6]: inactive
- Potency [7]: inactive
- Potency [8]: inactive
- Potency [9]: inactive
- Potency (Aromatase (Homo sapiens)): inactive

Compound: O=C1C2(Cl)C3(Cl)C4(Cl)C(Cl)(Cl)C5(Cl)C3(Cl)C1(Cl)C5(Cl)C24Cl (configuration not stated)
- Potency [1]: 24.1 µM (active)
- Potency [3]: 19 µM (active) and 26.1 µM (active)
- Potency [4]: 38.3 µM (active) and 46.9 µM (active)
- Potency [10]: 23.5 µM (active)
- outcome [11]: inactive
- Potency [12]: 60.1 µM (active)
- Potency [13]: 9.53 µM (active) and 13.1 µM (active)
- Potency [6]: 9.53 µM (active) and 11.7 µM (active)
- Potency [7]: inactive
- Potency [8]: 54 µM (active)
- Potency [14]: inactive
- Potency (Aromatase (Homo sapiens)): 26.9 µM (active) and 52.2 µM (active)

Compound: N#CSCc1ccccc1
- Potency [1]: inactive
- Potency [2]: inactive
- Potency [3]: inactive
- Potency [4]: inactive
- Potency [13]: inactive
- Potency [6]: inactive
- Potency [7]: inactive
- Potency [15]: inactive
- Potency [8]: inactive
- Potency [16]: inactive
- Potency [9]: inactive
- Potency [14]: inactive
- Potency (Aromatase (Homo sapiens)): inactive

Compound: CNC(=O)/C=C(\C)OP(=O)(OC)OC
- Potency [1]: inactive
- Potency [2]: inactive
- Potency [3]: inactive
- Potency [4]: inactive
- Potency [5]: inactive
- Potency [6]: inactive
- Potency [7]: inactive
- Potency [15]: inactive
- Potency [8]: inactive
- Potency [17]: inactive
- Potency [16]: inactive
- Potency [9]: inactive
- Potency [14]: inactive
- Potency (Aromatase (Homo sapiens)): inactive

Compound: Oc1cccc(Cl)c1Cl
- Potency [1]: inactive
- Potency [3]: inactive
- Potency [4]: inactive
- Potency [5]: inactive
- Potency [6]: inactive
- Potency [7]: inactive
- Potency [15]: inactive
- Potency [8]: inactive
- Potency [17]: inactive
- Potency [16]: inactive
- Potency [9]: inactive
- Potency [14]: inactive
- Potency (Aromatase (Homo sapiens)): inactive

Compound: Nc1c(Cl)c(Cl)c(Cl)c(Cl)c1Cl
- Potency [1]: inactive
- Potency [3]: inactive
- Potency [4]: inactive
- outcome [11]: inactive
- Potency [12]: inactive
- Potency [6]: inactive
- Potency [7]: inactive
- Potency [8]: inactive
- Potency [14]: inactive
- Potency (Aromatase (Homo sapiens)): inactive

Compound: CCC[CH2][Sn]([CH2]CCC)([CH2]CCC)[O][Sn]([CH2]CCC)([CH2]CCC)[CH2]CCC
- Potency [1]: 1.35 µM (active)
- Potency [3]: 267 nM (active)
- Potency [4]: 603 nM (active)
- Potency [10]: 0.427 µM (active)
- activity change [11]: -9.89% [at 8.47 µM] (inactive)
- Potency [5]: 1.5 µM (active)
- Potency [12]: 0.844 µM (active)
- activity change, negative = cytotoxic [13]: 15.8% [at 8.44 µM] (inactive)
- activity, negative = inhibition [6]: 7.29% [at 8.44 µM] (inactive)
- Potency [8]: 0.852 µM (active)
- Potency (Aromatase (Homo sapiens)): 2.67 µM (active)

Compound: CCOP(=O)(OCC)Oc1cc(C)nc(C(C)C)n1
- Potency [1]: inactive
- Potency [3]: inactive
- Potency [4]: inactive
- Potency [5]: inactive
- Potency [13]: inactive
- Potency [6]: inactive
- Potency [7]: inactive
- Potency [8]: inactive
- Potency [14]: inactive
- Potency (Aromatase (Homo sapiens)): inactive

Compound: COP(=S)(OC)Oc1nc(Cl)c(Cl)cc1Cl
- Potency [1]: inactive
- Potency [2]: 61.1 µM (active)
- Potency [4]: inactive
- Potency [5]: inactive
- Potency [7]: inactive
- Potency [8]: inactive
- Potency [17]: inactive
- Potency [16]: inactive
- Potency [9]: inactive
- Potency [14]: inactive
- Potency (Aromatase (Homo sapiens)): inactive

Compound: O=C1C(Cl)=C(Cl)C(=O)C(Cl)=C1Cl
- Potency [1]: 38.9 µM (active)
- Potency [3]: 17.2 µM (active) and 8.63 µM (active)
- Potency [4]: 17.3 µM (active) and 21.9 µM (active)
- outcome [11]: inactive
- Potency [12]: 34.2 µM (active) and 30.6 µM (active)
- Potency [13]: 15.3 µM (active) and 13.7 µM (active)
- Potency [6]: 9.65 µM (active) and 5.45 µM (active)
- Potency [7]: inactive
- Potency [15]: 54.9 µM [inconclusive] (active)
- Potency [8]: inactive
- Potency [17]: 43.7 µM [activator] (active)
- Potency [16]: inactive
- Potency [9]: inactive
- Potency [14]: inactive
- Potency (Aromatase (Homo sapiens)): 9.65 µM (active) and 9.69 µM (active)

Compound: Clc1ccc(C(Cl)(Cl)Cl)cc1Cl
- Potency [1]: inactive
- Potency [2]: inactive
- Potency [3]: inactive
- Potency [4]: inactive
- Potency [13]: inactive
- Potency [15]: inactive
- Potency [8]: inactive
- Potency [17]: inactive
- Potency [16]: inactive
- Potency [9]: inactive
- Potency [14]: inactive
- Potency (Aromatase (Homo sapiens)): inactive

Compound: CC(C)N(C(=O)SC/C(Cl)=C/Cl)C(C)C
- Potency [18]: inactive
- Potency [2]: inactive
- Potency [3]: inactive
- Potency [4]: inactive
- Potency [7]: inactive
- Potency [15]: inactive
- Potency [16]: inactive
- Potency [9]: inactive
- Potency [14]: inactive

Compound: CSC(C)(C)/C=N/O
- Potency [18]: inactive
- Potency [2]: inactive
- Potency [3]: inactive
- Potency [4]: inactive
- Potency [5]: inactive
- Potency [13]: inactive
- Potency [6]: inactive
- Potency [7]: inactive
- Potency [15]: inactive
- Potency [8]: inactive
- Potency [17]: inactive
- Potency [9]: inactive
- Potency [14]: inactive
- Potency (Aromatase (Homo sapiens)): inactive

Compound: O=C(O)CCCCCCNC1c2ccccc2CCc2ccccc21
- Potency [18]: inactive
- Potency [2]: inactive
- Potency [3]: inactive
- Potency [4]: inactive
- Potency [13]: inactive
- Potency [7]: 23.7 µM (active)
- Potency [15]: inactive
- Potency [17]: inactive
- Potency [16]: inactive
- Potency [9]: inactive
- Potency [14]: inactive

Compound: CCCCCCCCCCCCCCn1cc[n+](C)c1
- Potency [18]: 217 nM (active) and 241 nM (active) and inactive
- Potency [2]: 109 nM (active) and 152 nM (active) and inactive
- Potency [3]: 122 nM (active) and 135 nM (active) and inactive
- Potency [4]: 6.93 µM (active) and 24.3 µM (active) and inactive
- Potency [13]: 2.74 µM (active) and 15.2 µM (active)
- Potency [6]: 1.09 µM (active) and 3.81 µM (active)
- Potency [7]: inactive
- Potency [15]: 7.78 µM [inconclusive] (active) and 1.22 µM [inconclusive] (active) and inactive
- Potency [8]: 48.5 µM (active) and inactive
- Potency [17]: inactive
- Potency [16]: inactive
- Potency [9]: 1.37 µM (active) and 4.8 µM (active) and inactive
- Potency [14]: 30.7 µM (active) and 24.1 µM (active)
- Potency (Aromatase (Homo sapiens)): 2.44 µM (active) and 5.39 µM (active) and inactive

Compound: C=CCOC(=O)c1ccccc1N
- Potency [18]: inactive
- Potency [2]: inactive
- Potency [3]: inactive
- Potency [4]: inactive
- Potency [10]: inactive
- outcome [19]: inactive
- outcome [11]: inactive
- Potency [12]: inactive
- Potency [13]: inactive
- Potency [6]: inactive
- Potency [7]: inactive
- Potency [15]: inactive
- Potency [8]: inactive
- Potency [17]: inactive
- Potency [16]: inactive
- Potency [9]: inactive
- Potency [14]: inactive
- Potency (Aromatase (Homo sapiens)): inactive
